DT40 TDP1 no CPT – qHTS for Inhibitors of human tyrosyl-DNA phosphodiesterase 1 (TDP1): qHTS in cells in absence of CPT; DT40 Tdp1-/- hTDP1 cells, no CPT, ATP luminescence, 48 h; Potency, µM (doses to about 46.2 µM), usual class: inhibitors; 420,000 compounds, 15% hits; AID 686978, 2013; further: nearly all actives have a fitted effect of over 55% in size
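DT40 Tdp1-/-;hTDP1 cells, no CPT (DMSO vehicle only), 400 cells/well; compounds pin-transferred; ≥48 hr, 37 °C; CellTiter-Glo 30 min RT dark, luminescence read.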
IL-1B inflam inh – qHTS for Inhibitors of Inflammasome Signaling: IL-1-beta AlphaLISA Primary Screen; THP-1 LPS/ATP IL-1B secretion, AlphaLISA, 16 h; stronger effect = lower value; activity change, % at 57.5 µM; 360,000 compounds, 4.7% hits; in the data active means activity change below about -50%; inconclusive means mostly about -30% to -49%
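Secreted IL-1B measured by AlphaLISA bead assay after 16 h compound exposure of THP-1 cells; compounds (final up to 57.5 uM) added 1 h before LPS (250 ng/mL) and ATP (1.25 mM) stimulation; lower signal means less secretion.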
TDP1 cell CPT – qHTS for Inhibitors of human tyrosyl-DNA phosphodiesterase 1 (TDP1): qHTS in cells in presence of CPT; Potency, µM (titrated, usually from 46.2 µM), hits mostly inhibitors; chicken DT40 Tdp1-/-;hTDP1 cells + 20 nM CPT, ATP luminescence, 48 h; 420,000 compounds, 12% hits; further: nearly all actives have a fitted effect of over 55% in size
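Cell growth measured by CellTiter-Glo luminescence after a minimum 48 h, 37 C compound exposure with 20 nM CPT in Tdp1-knockout DT40 cells stably expressing hTDP1, seeded 400/well; qHTS titration format.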
TDP1 block – qHTS Assay for Inhibitors of Tyrosyl-DNA Phosphodiesterase (TDP1). Tyrosyl-DNA phosphodiesterase 1 (Homo sapiens), Q9NUW8. 350,000 compounds, 0.28% hits. Potency, µM (highest dose often 130 µM), actives largely listed as inhibitors. AID 485290, 2010. recombinant TDP1, AlphaScreen DNA substrate cleavage; further: nearly all actives have a fitted effect of over 40% in size
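E. coli-derived human Tdp1, 1 nM final. Cpd preinc 15 min RT; substrate 15 nM final, 5 min RT; AS bead mix 10 ug/ml final, 10 min RT. Signal loss = tyrosine-FITC cleavage. No-enzyme wells = max signal.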
CtBP-E1A inh – qHTS Assay for Inhibitors of the CtBP/E1A Interaction; CtBP / adenovirus E1A interaction (AlphaScreen); AlphaScreen GST-E1A/His-CtBP binding, 1536-well; stronger effect = lower value; activity change, % (no concentration beside the values); 340,000 compounds, 0.49% hits; in the data active means activity change below about -65%; inconclusive means mostly about -30% to -63%
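AlphaScreen with 125 nM GST-E1A and 125 nM His-CtBP (5X stocks) in Tris pH 8.0, 300 mM NaCl, BSA, Tween 20, TCEP. Compounds preincubated 2 h at 37 deg C, then glutathione donor/nickel acceptor beads added for 1 h at 37 deg C in dark.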
Six1-Eya2 inh – qHTS Assay for Inhibitors of the Six1/Eya2 Interaction. AlphaScreen GST-Six1/His-Eya2 binding, biochemical; stronger effect = lower value. activity change, % (test concentration not listed). 360,000 compounds, 0.56% hits; in the data active means activity change below about -65%; inconclusive means mostly about -30% to -63%
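Homogeneous AlphaScreen proximity assay pairing GST-Six1 with His-tagged Eya2 (added as 5X mix: 250 nM and 500 nM) in 50 mM Tris pH 8.0, 300 mM NaCl, 1 mM TCEP. Glutathione donor and nickel acceptor beads; 1 h, 37 °C, dark.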
Numbers stand for hits; 0 = inactive; ? = inconclusive; - = not tested or not shown. This is a sample that favours compounds with a hit; in the whole collection about 18% have one here. Unless noted, the call rests on the fitted dose curve; in most records, active means well fitted curve in the direction sought with a large enough effect; inconclusive means small, poorly fitted or top-dose-only effect, or another doubt; inactive means no such curve, though single readings can be large; an effect the other way counts as inactive or inconclusive.

SMILES	DT40 TDP1 no CPT	IL-1B inflam inh	TDP1 cell CPT	TDP1 block	CtBP-E1A inh	Six1-Eya2 inh
O=C(NC1CCN(Cc2ccccc2)CC1)c1ccc2c(c1)OCCCO2	0	0	0	0	-	0
CCC(=O)N1N=C(c2ccc(NS(=O)(=O)c3ccc(C)cc3)cc2)CC1c1ccco1 (centres undefined)	13µM	?	?	0	0	0
CC(=NO)C1CCC2C3CCC4=CC(=NO)CCC4(C)C3C(=O)CC12C (centres undefined)	16.4µM	0	13µM	-	0	0
Cc1cc2ccccc2n1CCNC(=O)c1ccc(Br)cc1	20.6µM	-	?	0	-	-
Cc1ccc2nc(-c3ccccc3C)oc(=O)c2c1	0	0	0	0	0	0
COc1ccccc1NC(=O)NCCCN1CCN(c2cccc(Cl)c2)CC1	?	?	?	0	0	0
O=S(=O)(c1ccc(F)cc1)N1CCC(c2nc3ccccc3[nH]2)CC1	?	0	0	-	0	0
CCCCOc1ccc(CNC(=O)CN2C(=O)CCn3nc(-c4cn(C)c5ccccc45)cc32)cc1	0	-	0	0	-	-
N#Cc1ccccc1CN1C(=O)NC2(CCCCCC2)C1=O	0	0	0	-	-	0
COc1ccc(C(=O)NCC2(c3ccccc3)CCCC2)c(OC)c1	6.51µM	0	9.2µM	-	0	0
CCc1nnc(N/N=C\c2ccc(OC(C)=O)c(OC)c2)n1N	0	0	0	-	?	0
CC(C)CC(=O)O/N=C1\C(=O)N(c2ccccc2)c2ccccc21	23µM	-64	21µM	0	0	0
COc1ccc(-c2nnc(N3CCCCC3)c3ccccc23)cc1	18µM	-66	23µM	0	0	0
COc1ccc(C2SCC(=O)N2c2nnc(C34CC5CC(CC(C5)C3)C4)s2)cc1 (centres undefined)	?	0	?	0	0	0
CCOc1ccccc1N1CCN(Cc2ccc(Br)s2)CC1	?	0	?	0	0	0
Cc1ccc(C)c(NC(=O)Cn2c(=O)n(Cc3ccco3)c(=O)c3ccc(C(=O)NC4CCCC4)cc32)c1	16µM	-	?	0	-	-
CC(C)C[C@H](NC(=O)CN(C)C(=O)[C@H](Cc1ccccc1)NC(=O)[C@H](Cc1ccccc1)NC(=O)[C@H](CCC(N)=O)NC(=O)[C@H](CCC(N)=O)NC(=O)[C@@H]1CCCN1C(=O)[C@H](CCCCN)NC(=O)[C@@H]1CCCN1C(=O)[C@@H](N)CCCN=C(N)N)C(=O)N[C@@H](CCS(C)(=O)=O)C(N)=O	-	-	-	0	-	-
CC(C)(C#N)Cc1cc(CC(C)(C)C#N)cc(C(C)(C)C)c1	0	0	0	-	0	0
CN(C)CCCN(C(=O)CCc1ccccc1)c1nc2ccc(Cl)cc2s1	23µM	-	23µM	0	0	0
N#CC1=C(SCC(=O)c2ccccc2)NC2=C(C(=O)CCC2)C1c1ccco1 (centres undefined)	2.6µM	-97	2.9µM	0	0	0
Cc1ccc(C(=O)Nc2cccc(-c3ccc(N4CCOCC4)nn3)c2)cc1[N+](=O)[O-]	?	0	10µM	-	0	0
C[C@@H]1C=C(C(=O)NCc2nc3ccccc3[nH]2)O[C@H](OCc2ccc(CO)cc2)C1	?	0	16µM	-	0	0
Cc1ccc(-c2nc(CNC(=O)c3cc(C)on3)cs2)cc1	?	0	?	0	0	0
CCCCCCCN1C(Nc2ccccc2)=NC[C@@H]1CC(C)C	16µM	-78	12µM	-	0	0
CC(C)/C(=N\NC(=O)Nc1ccccc1)c1ccccc1	0	0	0	0	0	0
SMILES	DT40 TDP1 no CPT	IL-1B inflam inh	TDP1 cell CPT	TDP1 block	CtBP-E1A inh	Six1-Eya2 inh
CCCOc1ccc(C(=O)NCCO)cc1	0	0	0	0	0	0
NCCCC(N)CC(=O)NCC1NC(=O)C(CO)NC(=O)C(N)CNC(=O)C(C2CCN=C(N)N2)NC(=O)/C(=C\NC(N)=O)NC1=O (centres undefined)	0	-	0	0	-	-
OC[C@@H]1CN(Cc2ccccc2)C[C@H](n2cnc3c(N4CCCC4)ncnc32)O1	0	0	0	-	0	0
Cc1ccc(/C=C/C(=O)N2CCN(c3cccc(C(F)(F)F)c3)CC2)cc1	0	0	0	0	0	0
N#C/C(=C\c1c[nH]c2ccccc12)C(N)=O	?	0	?	-	-	0
CCOc1ccc(-c2cn3c(n2)sc2cc(C(=O)NCCc4ccc(OC)c(OC)c4)ccc23)cc1	10µM	-	12µM	0	-	-
COC(=O)c1ccc(C2c3[nH]c4ccccc4c3C[C@H]3C(=O)N(C4CCN(Cc5ccccc5)CC4)CC(=O)N23)cc1 (some centres undefined)	?	0	?	-	0	0
C[C@H](NC[C@H](O)CP(=O)(O)Cc1ccccc1)c1ccc(Cl)c(Cl)c1	0	-	0	0	-	-
CCCC(=O)Nc1cc(OC)c(NC(=S)Nc2cccc(C)c2)cc1OC	0	0	?	-	0	0
CCCCNC(=O)c1onc(CSc2cccc(OC)c2)c1C(=O)NCCCC	?	?	?	-	0	0
CCc1nnc(NC(=O)c2cccc(S(=O)(=O)N3CCN(C(C)=O)CC3)c2)s1	0	0	0	0	0	0
CCOc1ccccc1C(=O)N1CC(=O)Nc2ccc(Cl)cc2C1c1ccccc1 (centres undefined)	?	-	20.6µM	0	-	-
COc1ccc(Cl)cc1-n1c(/C=C/c2cccc3ccccc23)nc2ccccc2c1=O	?	-	?	0	-	-

From PubChem BioAssay
